Here are results for 40 molecules from PubChem BioAssay (NCI).

This is part of a sample that, as a whole, favours compounds with a hit. Of some 83,000 tested, about 20% had one in any assay.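 96-well plates, one dose, 48 hours. Percent growth reported; active if below 10.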 Activity calls are given as the source filed them.

The experiment deals with MDA-MB-435 melanoma. Briefly: NCI-60 one-dose screen, 48 h (100 = growth as untreated, 0 = no growth, -100 = all killed). The note with it: 10 µM unless noted. As for the experimental part: Growth inhibition of the MDA-MB-435 human Melanoma tumor cell line is measured as a screen for anti-cancer activity. Cells are grown in 96 well plates and exposed to the test compound for 48 hours. Compounds are tested at a single concentration, which is 10^-5 M for most compounds. The reported endpoint is percent growth (GI% or GIPRCNT), where numbers from 0 - 100% represent growth inhibition, and numbers from -100% - 0 represent cell death. For example, a value of 40 represents 60% growth inhibition. A value of 0 means no net growth occurred over the course of the experiment. A value of -40 indicates 40% of cells at the beginning of the experiment died by the end of the experiment. A value of -100 means all cells are dead at the end of the experiment.
NCI-60 Human Tumor Cell Lines Screen was performed using the standard one-dose NCI protocol, which is described in more detail at https://dtp.cancer.gov/discovery_development/nci-60/default.htm.
Compounds with GIPRCNT values below 10 were considered active. Activity score was based on GIPRCNT using the following formula: […]
Score is 0 for GIPRCNT values of 100 or above, 50 for GIPRCNT values of 0, and 100 for GIPRCNT values of -100.
As to `COc1ccc(-c2cn(-c3cc(OC)c(OC)c(OC)c3)c(=O)n2C(C)=O)cc1`, the growth was 79.4% (inactive).

With `CC(=O)c1cc(O)c2ccccc2c1O`, the growth is 111% (inactive).

As for `COc1ccc(C(=O)Nc2ncc(Cc3cccc(Cl)c3)s2)cc1OC`, the growth is 0.543% (active).

As to `O=C(OCc1ccc2cccc(O)c2n1)N1CCN(C(=O)c2cc3cc(F)ccc3[nH]2)CC1`, the growth is -89.8% (active).

Take `COC(=O)c1c2c(c[n+]([O-])c1C)C(=O)C(NCc1ccccc1)=CC2=O`: the growth is -93.7% (active).

Regarding `CC(C)n1cnc2c(=S)nc[nH]c21`, the growth is 94.9% (inactive).

Take `CCCCC[C@@H]1Cc2cc(O)c(C(=O)O)c3c2[C@H](C[C@]2(OC[C@@H](CC(=O)[C@@](C)(CC)C(=O)OC)[C@@H]2C)O3)O1`: the growth is 117% (inactive).

As to `CCC(C)N(c1ccc(Cl)cc1)c1nc(-c2ccc(Br)cc2)cs1` (stereo not given), the growth was 101% (inactive).

For `COc1ccc(CC(C#N)c2cc3ccccc3[nH]2)cc1` (stereo not given), the growth is 82.2% (inactive).

Regarding `CN1CCN(c2ccc(NC(=O)c3nc4ccc5[nH]ncc5c4c4c3CCCC4)cc2C(F)(F)F)CC1`, the growth was 29.7% (inactive).

On to `COc1cccc(CNc2ncnc3c2ncn3C2OC(CO)C(O)C2O)c1O` (stereo not given), for which the growth is 5.51% (active).

For `N#Cc1cnc(NCCc2ccncc2)nc1-n1cnc2ccccc21`, the growth was 69% (inactive).

Turning to `N#CC1C=CN(CC(N)=O)c2ccc3cccnc3c21` (stereo not given), the growth was 102% (inactive).

On to `COc1ccc2cc(-c3ccc(NC(C)=O)c(=O)o3)ccc2c1`, for which the growth is 107% (inactive).

As to `O=C(CI)NC1Oc2ccccc2-c2oc(=O)c(-c3ccccc3)cc21` (stereo not given), the growth is 17.9% (inactive).

As to `O=C(c1ccc(Cl)cc1)N1CCN(c2ccnc3cc(Cl)ccc23)CC1`, the growth is 97.5% (inactive).

With `CSc1nnc(-c2cnn3c2NC(c2ccccc2)C3)n1-c1ccc(C(F)(F)F)cc1` (stereo not given), the growth is -25.7% (active).

As for `CC(C)c1ccc(NC(=O)Nc2ccc(NC(=O)CCCC(=O)NOCc3ccccc3)cc2)cc1`, the growth is 89.1% (inactive).

On to `COc1cc2c(c(OC)c1OC)C(=O)CC(c1cccc(NC(=O)c3ccc(Br)cc3)c1)O2` (stereo not given), for which the growth was -18.3% (active).

Regarding `Cc1ccccc1Cn1cnc2ccc(-c3cc(NC(=O)c4ccc(NC5CCN(C)CC5)cc4)n[nH]3)cc21`, the growth is 61% (inactive).

Regarding `CC1Cc2c(Cl)ncnc2N(C)c2ccc(F)cc21` (stereo not given), the growth was 102% (inactive).

For `Cc1ccc(-c2csc(NC(=O)CN3CCN(c4cc5c(cc4F)c(=O)c(C(=O)O)cn5C4CC4)CC3)n2)cc1`, the growth is 14.4% (inactive).

For the molecule `COc1ccc(N2CCC(=O)NC2=S)cc1`, the growth is 109% (inactive).

Consider `O=C(CSc1nc(-c2ccccc2)[nH]c1S(=O)(=O)c1ccccc1)NC1CC1`, for which the growth was 108% (inactive).

As to `Nc1ncnc2c1N=C(c1ccc3c(c1)OCO3)CC(c1ccc([N+](=O)[O-])cc1)N2` (stereo not given), the growth is 79.8% (inactive).

Regarding `O=C(c1ccc(-c2ccccc2)cc1)c1ccc([N+](=O)[O-])cc1`, the growth is 92.6% (inactive).

Consider `COc1cc(NC(C)CCCNC(C)C)c2ncccc2c1OC` (stereo not given), for which the growth is 108% (inactive).

As for `Oc1c(Cl)cc(Cl)c2ccc(Cn3cc(-c4cc(F)cc(F)c4)nn3)nc12`, the growth was 60.8% (inactive).

For the molecule `COc1ccc(-c2nc(SCC(C)C)nc(N/N=C\c3ccc(F)cc3)c2C#N)cc1`, the growth was 92.5% (inactive).

As to `CC(C)N1CN2C(=S)NC3C2N(C1)C(=S)N3C` (stereo not given), the growth is 104% (inactive).

As for `CN([O-])c1nc(N(C)[O-])nc(N2CCOCC2)n1.CN([O-])c1nc(N(C)[OH2+])nc(N2CCOCC2)n1.[Fe+3]`, the growth is -30.5% [100 µM] (active).

In the case of `COc1ccc2[nH]cc(-c3nc(-c4cn(C)c5c(Cl)nccc45)cs3)c2c1`, the growth was 6.78% (active).

`C=C1C(=O)O[C@H]2[C@H]1CC/C(COC(=O)CSCCSCC(=O)OC/C1=C/CC[C@@]3(C)O[C@H]3[C@H]3OC(=O)C(=C)[C@@H]3CC1)=C\CC[C@@]1(C)O[C@@H]21`: the growth was 34.3% (inactive).

For `CCc1ccc(C(=O)/C=C/C23c4ccccc4C(c4ccccc42)C2C(=O)NC(=O)C23)cc1` (stereo not given), the growth is -46.6% (active).

Consider `O=C1/C(=C\c2cn(-c3ccccc3)nc2-c2ccc(-c3cccs3)cc2)CCc2ccccc21`, for which the growth was -24.6% (active).

Take `O=C1c2c(c3c4ccc(Br)cc4oc3c3[nH]c4ccccc4c23)C(=O)N1O`: the growth is 19.1% (inactive).

Consider `CCN(CC)CCSc1nc(-c2ccccc2)c(C#N)c(=O)[nH]1`, for which the growth is 103% (inactive).

In the case of `OCCNCCCOc1ccc2ncnc(Nc3ccc(Oc4cccc(C(F)(F)F)c4)c(Cl)c3)c2c1`, the growth was -65.2% (active).

Consider `O=C1Nc2ccc(Br)cc2/C1=N/c1n[nH]c(=S)s1`, for which the growth is 101% (inactive).

Take `COc1cc2c(c(OC)c1OC)CCC(c1cccc(C(=O)Nc3cccc(Br)c3)c1)O2` (stereo not given): the growth was 69.6% (inactive).
